# According to PubChem BioAssay AID720553 (National Center for Advancing Translational Sciences (NCATS), 2013):
# Among all 340,000 compounds or so, about 3,300 (0.97%) were called active. The sample holds actives, similar compounds and a random draw of the others, so the mix is not that of the screen. Values without a mark were called inactive.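 Rule for the calls: active = maximum activity change below -70%; inconclusive = maximum activity change from -70% to -50%; inactive = maximum activity change above -50%.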
# System: Potassium voltage-gated channel subfamily H member 2, brain isoform KCNH2 3.1 (human)
# Assay: qHTS for Inhibitors of KCHN2 3.1: Mutant qHTS
# Conditions: U2OS KCNH2 3.1, thallium flux FluxOr; hits give low values
# Method in brief: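 U2OS cells transduced with KCNH2 3.1 mutant virus (1.77 x 10^8 /mL, 4 h), plated overnight at 37 C, loaded 45 min with FluxOr dye plus Red40 quencher. Thallium flux rate constant from kinetic reads after stimulation buffer, normalised to controls.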
# % is set by controls: 0 for no effect and ±100 for the full control effect.
row,SMILES,activity change
1,COC(=O)C[C@H]1C[C@@H]2c3cc(N(C)C)ccc3O[C@@H]2[C@H](CO)O1,2.06%
2,CCNC(=O)COc1cc(C)c(Br)c(C)c1,-198% (active)
3,COC(=O)c1ccccc1N=NNc1ccc([N+](=O)[O-])cc1,5.4%
4,CN(CC#CCC(c1ccccc1)c1ccccc1)C(C)(C)C,-77% (active)
5,CC(C)C1CCN(C(=O)C2CCC(=O)N(C3CCCCCC3)C2)CC1 (centres undefined),-5.43%
6,Cc1ccccc1NC(=O)c1cnn(-c2ccccc2)c1NC(=O)c1ccco1,11.4%
7,CC12C(=O)N(c3ccccc3)C(=O)C1C(c1ccccc1)N1CCCN12 (centres undefined),2.73%
8,COc1ccc(C[C@H]2CN3C(=NC[C@H]3C)N2CCNC(=O)CCC2CCCCC2)cc1,-109% (active)
9,CCN(CC)C(=O)C(C)N1c2cccc3cccc(c23)S1(=O)=O (centres undefined),-7.96%
10,Cc1nc(N2CCOCC2)c2c(C)c(C(=O)Nc3ccc(C(F)(F)F)cc3)sc2n1,-41.2%
11,CCOc1ccc(-c2nc(N)ncc2-c2ccccc2OC)c(O)c1,-18.2%
12,O=C1CC[C@H](O)CCN1[C@H](CSc1ccc(Br)cc1)Cc1ccccc1,8.81%
13,CC1CN(C(=S)Nc2cccc(F)c2)CC(C)O1 (centres undefined),6.1%
14,COc1ccc(-c2[nH]nc3c2C(c2ccncc2)C(C#N)=C(N)O3)cc1 (centres undefined),4.99%
15,CSc1ncnc2c1ncn2CCCNCC(C)c1ccccc1 (centres undefined),6.46%
16,O=C(Nc1ccccc1N1CCN(C(=O)c2ccccc2)CC1)c1ccco1,-10.9%
17,O=C(NCc1ccccc1)C1CNCC(C(=O)NCc2ccccc2)C1 (centres undefined),-3.07%
18,O=C(Nc1ccc(N2CCCCC2)cc1)c1cc(S(=O)(=O)N2CCOCC2)ccc1F,-0.576%
19,CCOC(=O)N1CCN(Cc2nc(N)nc(Nc3ccc(C)cc3)n2)CC1,-78.5% (active)
20,C[C@H](CO)N1C[C@H](C)[C@@H](CN(C)S(=O)(=O)c2ccc(F)cc2)OCc2cnnn2CCCC1=O,-2.94%
21,Cc1cc(/C=C2/SC(=O)N(CC(=O)OC(C)C)C2=O)c(C)n1C,-7.88%
22,O=C(N/N=C/c1ccc2c(c1)OCO2)C(=O)N1CCCC1,-5.78%
23,NC1=CC(=O)C(=O)c2cccnc21,-3.65%
24,CCOC(=O)c1cc(-c2sc(NC(=O)c3ccccc3)nc2C)n(Cc2ccccc2)n1,-4.02%
25,COc1ccc(C(CNC(=O)c2ccc(OCc3cscn3)cc2)N2CCCC2)cc1 (centres undefined),-4.07%
26,CC1C(=O)N(Cc2cn(CC3CCCCC3)nn2)CCS(=O)(=O)N1Cc1ccc(-c2cccc(N(C)C)c2)cc1 (centres undefined),-6.27%
27,CC(C)N(Cc1nc(-c2ccc3c(c2)OCO3)no1)CC1CCC(=O)N1 (centres undefined),-93.2% (active)

row,SMILES,activity change
1,CCOc1ccc(CN2CCN(CCCc3ccccc3)C(CCO)C2)cc1 (centres undefined),-77.7% (active)
2,Cc1ccc(Nc2nc(N)nc(CN3CCN(Cc4ccccc4)CC3)n2)cc1Cl,-99.4% (active)
3,CCOC(=O)c1c(S(=O)(=O)Nc2ccc(CN3CCC(C)CC3)cc2)c(C)n(C)c1C,-4.58%
4,Cc1ccc(-n2c(SCC(=O)Nc3ccc4c(c3)OCO4)nnc2-c2ccoc2C)cc1,-79.7% (active)
5,C[C@H](O)[C@@H]1C(=O)N2CCc3c([nH]c4ccccc34)[C@@H]2C[C@@H]1N(C)C(=O)Nc1ccc(F)cc1,-6%
6,O=C(CN1CCN(C/C=C/c2ccccc2)CC1)Nc1ccc(F)cc1F,-107% (active)
7,CC1CN(C(=O)CCC(=O)NCc2cccnc2)c2ccccc2O1 (centres undefined),27.3%
8,O=[N+]([O-])c1cccc(S(=O)(=O)N2CCCCCC2)c1,-16.9%
9,Cc1ccc(S(=O)(=O)N(C)C)cc1NC(=O)/C=C/c1cccs1,-14.2%
10,Cc1cccc(S(=O)(=O)N(C)C[C@@H]2OCc3cnnn3CCCC(=O)N([C@H](C)CO)C[C@@H]2C)c1,15.7%
11,Cc1cccc(NC(=O)N(Cc2cc3cc(C)cc(C)c3[nH]c2=O)CC2COCCO2)c1 (centres undefined),-19.5%
12,O=C(O)CCCN1C(=O)c2ccccc2Sc2ncccc21,-3.66%
13,CC1=C(N2CCN(c3ncccn3)CC2)CCC1=O,-6.3%
14,N#Cc1cccc(NC(=O)CN2CCCCCC2)c1,13.8%
15,c1ccc(C2c3[nH]c4ccccc4c3CCN2Cc2cccn2-c2cccnc2)nc1 (centres undefined),7.54%
16,Cn1c(CNC(=O)c2ccccc2F)nnc1SCc1ccc(F)cc1,18.4%
17,CCOC(=O)CSc1nc(N2CCOCC2)c2c(c1C#N)CC(C(C)C)OC2 (centres undefined),9.26%
18,CC[C@]1(C(=O)OC)[C@H]2C(=O)N(Cc3ccccc3)C(=O)[C@H]2[C@H]2CN=C(SCc3ccc(Cl)cc3)N21,-98.8% (active)
19,Cc1sc2nc(CC(N)=O)[nH]c(=O)c2c1-c1ccccc1,4%
20,CCOC(=O)N1CCN(Cc2nc3cc(NC(C)=O)ccc3n2C)CC1,8.13%
21,O=C(Nc1cccc(NC(=O)c2ccccc2[N+](=O)[O-])c1)c1ccccc1Cl,-165% (active)
22,Cc1cc(-c2ccc(C)c(S(=O)(=O)NC(C)Cc3ccco3)c2)on1 (centres undefined),-6.2%
23,Cc1cc(Nc2ccc(C)c(C)c2)n2ncnc2n1,30.4%
24,Cc1cc(S(=O)(=O)NC2CCCC2)ccc1-n1cnnn1,-70.6% (active)
25,COc1ccc(CN2C(=O)C(CC(=O)NCc3cccc4ccccc34)CC(C(=O)N3CCOCC3)=C2C)cc1 (centres undefined),6.14%
26,CCOC(=O)N1CCN(C(=O)C2CCN(S(=O)(=O)c3cc(Cl)ccc3OCC)CC2)CC1,-0.753%
27,O=C(CN1CCN(C(=O)c2ccco2)CC1)Nc1ccc2c(c1)OCO2,0.979%
